Values joined by “and” are separate entries in the source; they are usually repeats but may differ in a detail not shown here. Identical values can stand only once. About 83,000 compounds went through this panel and 20% of them were active in at least one assay; those are over-represented in the sample as a whole.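 Compound tested at a single concentration for 48 hours in 96-well plates; a percent growth value below 10 was scored as active.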 Values without a mark were called inactive. Active and inactive are the calls of the source.

The test system of the experiment is MDA-MB-468 breast. Put plainly: NCI-60 one-dose screen, 48 h (100 = growth as untreated, 0 = no growth, -100 = all killed). Particulars: 10 µM unless noted.
With `CSc1nc2ccccc2cc1/C=[N+](\[O-])c1ccccc1`, the growth was 88%. Regarding `c1ccc(-c2nnc(-c3c[nH]c4ncccc34)s2)cc1`, the growth was 79.9%. Under `CC1=CC(=O)C=CC1(C)C(Cl)(Cl)Cl` (stereo not given) stands 98.4%. Regarding `O=C(NNC(=O)c1ccc(-n2cc(-c3ccccc3)nn2)cc1)Nc1ccccc1`, the growth was 109%. As for `Nc1c(C(=O)O)cc(Cl)cc1[N+](=O)[O-]`, the growth was 96.2%. The value for `CCOC(=O)CSc1nnc(-c2cc3c([nH]c4ccccc43)c(-c3cccc(O)c3)n2)n1-c1ccc(C)cc1` was 27.2%; that for `N#C/C(=C/c1c(O)ccc2ccccc12)C(N)=O` was 97.3%. Under `C#C[C@]1(O)CC[C@H]2[C@@H]3CC=C4c5sc(Nc6ccc(Cl)cn6)nc5CC[C@]4(C)[C@H]3CC[C@@]21C` stands 68.4%. The value for `O=C(O)CCCCCNC(=O)OCc1ccccc1` was 116%.

On to `COc1ccc(-c2n[nH]nc2-c2csc3ccccc23)cc1OC`, for which the growth is 21.1%. The value for `O=C(COc1ccc(/C=C2\Cc3ccc(Cl)cc3C2=O)cc1)Nc1nc2ccccc2s1` was 109%. In the case of `C=C(C)[C@@H]1CC[C@]2(CN)CC[C@]3(C)[C@H](CC[C@@H]4[C@@]5(C)CCC(N)[C@@](C)(CO)[C@@H]5CC[C@]43C)[C@@H]12` (stereo not given in full), the growth is -86.6% (active). Under `CCOC(=O)[C@H](CSSc1ncnc2cc[nH]c12)NC(=O)[C@@H](C)c1ccc2cc(OC)ccc2c1` stands 5.8% (active); under `C=C1C(=O)O[C@H]2[C@H]1CC/C(COC(=O)NCc1ccc(Cn3c(=O)sn(CCCC)c3=O)cc1)=C\CC[C@@]1(C)O[C@@H]21`, 12.2%; under `N#Cc1cccc(OCc2nc(N)nc(N)c2-c2ccc(Cl)c(Cl)c2)c1`, 19.3%.

As to `Cc1nc2sc(C(=O)Nc3cccc(Br)c3)c(N)c2cc1C(=O)c1ccc(C(F)(F)F)cc1`, the growth is 90.6%. The value for `CC(C)(C)C(=O)/C=c1/[nH]c(=O)/c(=C/c2ccccc2O)s1` was 17.2%; that for `CNc1cc(-c2cccc(OC(F)(F)F)c2)nc2ccc(N3CCCC3)cc12` was -69.7% (active) and -68% (active) and -66.2% (active). With `COc1cc2ncnc(-n3ncc4cc(NC(=O)Nc5ccc(Cl)c(C)c5)ccc43)c2cc1OC`, the growth was 93.6%. The value for `COc1ccc(Sc2[nH]c(C=O)c3ccccc23)cc1` was 9.32% (active); that for `COc1c(N)c2c(c([N+](=O)[O-])c1OC)C(=O)OC2` was 107%; that for `COc1cc(C(=O)c2cc3c(cc2C)OCO3)cc(OC)c1OC` was 27.6%. The value for `NS(=O)(=O)c1ccc(-n2nc(C(=O)N/N=C\c3ccc(F)cc3)cc2-c2ccc(Cl)cc2)cc1` was 112%. On to `FC(F)(F)Oc1ccc2c(c1)C[C@H]1C[C@@H](c3ccoc3)N2O1`, for which the growth is 118%.

`Cn1cc(CNc2nc3ccc(OC/C(=C/F)CN)cc3o2)ccc1=O`: the growth was 107%. The value for `C[C@H]1Oc2cc(cnc2N)-c2c(nn(C)c2C#N)CN(C)C(=O)c2ccc(F)cc21` was 98.5%.

As for `CCOC(=O)c1c(N)c(C#N)cn1-c1cc(OC)c(OC)c(OC)c1`, the growth is 103%. With `CCCCCCC(C(=O)OCC)(C(=O)OCC)C1CCCCCC1`, the growth is 112%.

As to `N#CCCN1CCN(CCC#N)C1=S`, the growth is 119%. For `Cc1nc2ccccc2c(/C=C/c2ccc(Br)cc2)c1C(=O)/C=C/c1ccccc1`, the growth is -15.5% (active).

For the compound `COC(=O)c1ccc(-n2cc(CCCOS(=O)(=O)c3ccc(F)cc3)nn2)cc1`, the growth is 108%. On to `O=c1[nH]c(Cc2nc3ccccc3s2)nc2cc(Br)ccc12`, for which the growth was 92.4%. Under `COc1ccc(C(c2cc(OC)c(OC)c(OC)c2)n2cncn2)cc1O` (stereo not given) stands 7.88% (active). Take `COc1cc2c(cc1OC)-c1ccc3cc4c(cc3c1N(CCN1CCCC1)C2)OCO4`: the growth was -5.22% (active). Under `O=C(CSC(=S)N1CCCCC1)Nc1ccccc1` stands 103%; under `COC(=O)[C@]12CC[C@@H](C)[C@H](C)[C@@H]1C1=CC[C@@H]3[C@@]4(C)CC(=O)[C@H](O)[C@@]5(C)COC(=C45)C[C@@]3(C)[C@]1(C)CC2`, -83.9% (active). Under `COc1cc2c(cc1I)-c1c(cc(OC)c(OC)c1OC)CC[C@@H]2NC(C)=O` stands -6.02% (active); under `S=C1NCc2cncnc2N1`, 99.7%. Regarding `COc1ccc(OC)c(/C=C/C(=O)c2c(C)nc3ccccc3c2/C=C/c2ccccc2)c1`, the growth was 60.5%. Turning to `C=CC(=O)Nc1cc2c(Nc3ccc(F)c(Cl)c3)ncnc2cc1OCCCN1CCOCC1`, the growth is -31.5% (active).

Source of the values: PubChem BioAssay (NCI).
